EWS-Fli block – EWS/Fli-driven NR0B1 reporter inhibitors, primary screen, A673 cells, NR0B1 luciferase, luminescence, MLPCN library. viability-normalised. inhibition, % at 12.6 µM. actives 0.67% (n = 350,000);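 active = mean inhibition of at least 50% after viability correction, with every replicate also passing that limit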;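 note: firefly luciferase signal divided by Alamar Blue viability fluorescence both relative to DMSO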
PAX8 inh HTS – inhibitors of PAX8-driven TPO luciferase reporter, primary screen, RMG-I cells, single concentration | AID 652154, 2013 | SteadyGlo, 24 h | actives 1.2% (n = 360,000) | inhibition, % at 12.6 µM;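 active = mean replicate inhibition at least 60% with every replicate also reaching 60%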;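 note: luciferase light reporting Pax8 driven TPO promoter activity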
CF NFkB inh – inhibitors of PAF-induced NF-kB signaling, primary screen, cell-based, GFP fluorescence, uHTS; KKLEB NF-kB-GFP reporter, GFP fluorescence overnight; actives 0.86% (n = 360,000); inhibition, % at 5 µM; AID 588850, 2011;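 active = at least 50% inhibition at 5 µM, scaled per plate between neutral and stimulator controls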;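 note: PAF is a Pseudomonas aeruginosa culture filtrate used as stimulus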
KKLEB cytotox – cytotoxicity in KKLEB CF airway cells, primary screen, cytotoxicity control for CF NF-kB inhibitor project, cell-based, uHTS, fluorescence assay plates; KKLEB CF airway cells viability, ATPlite luminescence, overnight; active compounds read low; cells stimulated with P. aeruginosa culture filtrate; actives 0.36% (n = 360,000); activity change (cytotoxicity), % at 5 µM;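 active = corrected activity change at or below -50% at 5 µM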
LGR2 antag – inhibitors of bursicon-induced LGR2 CRE-luciferase signal, primary screen, cell-based, HEK293, CRE-luciferase reporter, bursicon stimulation | Drosophila bursicon receptor LGR2 (rickets) | bursicon-stimulated, 4 h | inhibition, % at 9.99 µM | actives 0.35% (n = 380,000) | AID 720647, 2013;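 active = drop in luminescence signal, shown as inhibition above about 50% in the replicate tests, limit read from the data, passing the limit was not always enough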;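 note: agonist challenge used bursicon conditioned medium at about half maximal strength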
Shn3 inh set2 – reduction of Shn3 3'UTR firefly luciferase signal, primary screen, Schnurri-3 inhibitor project, cell-based, Clone20 osteoblasts, set 2; AID 588674, 2011; Clone20 osteoblast Shn3 3'UTR firefly luciferase, 24 h; inhibition, % at 12.5 µM; actives 0.52% (n = 360,000);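 active = mean inhibition of at least 75% with every replicate also reaching 75%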
Numbers stand for hits; – = inactive; ? = inconclusive; · = no result given. Hits are enriched below; roughly 2% of the tested compounds scored in any of these assays.

SMILES	EWS-Fli block	PAX8 inh HTS	CF NFkB inh	KKLEB cytotox	LGR2 antag	Shn3 inh set2
COc1ccc2c3c(n(C)c2c1)[C@@H](CO)N(Cc1cc(F)ccc1F)CC31CCN(C(C)=O)CC1	·	–	·	·	–	·
COc1ccc(OCCN(C)Cc2c(O)ccc3ccccc23)cc1	–	62	–	–	–	–
COc1ccccc1C(=O)Nc1nc2ccccc2[nH]1	92	129	–	-74	103	91
CCn1cc(CN(C)S(=O)(=O)c2cccc([N+](=O)[O-])c2)cn1	–	–	–	–	·	–
COc1ccc(-c2csc(NC(=O)CSc3nc4ccccc4c(=O)[nH]3)n2)cc1	–	–	71	–	–	–
CCC(=O)NC(c1ccc(Cl)cc1Cl)c1ccc2cccnc2c1O (stereo unspecified)	–	66.1	–	–	–	?
C[C@H](CO)N1C[C@H](C)[C@H](CN(C)Cc2ccc3c(c2)OCO3)Oc2c(NC(=O)C3CC3)cccc2C1=O	–	·	·	·	–	·
C[C@H](CO)N1C[C@H](C)[C@H](CN(C)Cc2cccc(F)c2)Oc2ncc(C#CCc3ccccc3)cc2C1=O	–	·	·	·	–	·
CC(C)(C)c1ccc(C2CC2C(=O)N/N=C\c2ccc[nH]2)cc1 (stereo unspecified)	62	–	58	–	–	95
Cc1ccc(S(=O)(=O)N(C)C[C@H]2OCCCC[C@@H](C)Oc3ccc(NS(=O)(=O)c4ccc(F)cc4)cc3C(=O)N([C@@H](C)CO)C[C@H]2C)cc1	–	83	·	·	–	·
O=C([C@H]1[C@H](CO)[C@H]2Cn3c(ccc(C4=CCCC4)c3=O)[C@H]2N1CC1CC1)N1CCCCC1	–	–	·	·	–	·
O=C(O)C1=C(C2CCCCC2)C(=O)c2ccccc21	–	–	–	–	–	–
NC(=O)[C@H]1CC2(CC(c3cccc(NC(=O)COc4ccc(Cl)cc4)c3)=NO2)CN1C(=O)Cc1ccc([N+](=O)[O-])cc1 (stereo partly specified)	–	76	–	–	–	–
CCN(CC(=O)Nc1c(F)cccc1F)C(=O)c1cc(S(=O)(=O)N2CCOCC2)ccc1N1CCCC1	–	72	–	–	–	–
CCC(=O)N[C@@H]1C=C[C@@H](CC(=O)NCc2ccccc2OC)O[C@H]1CO	–	–	·	·	–	·
C=CC[C@@H](CC(=O)N[C@H](CO)Cc1ccccc1)C(=O)N[C@H](COC(=O)[C@@H](CC=C)Cc1ccc(F)cc1)Cc1c[nH]c2ccccc12	–	87.7	–	–	–	–
Cc1ccc(S(=O)(=O)N(C)C[C@H]2OCCCC[C@@H](C)Oc3ccc(NS(=O)(=O)c4c(C)noc4C)cc3C(=O)N([C@@H](C)CO)C[C@@H]2C)cc1	–	–	·	·	–	·
COc1ccccc1NC(=O)N1CCCCN2[C@@H](CO)[C@@H](c3ccc(-c4cccc(C)c4)cc3)[C@@H]2C1	57	104	·	·	–	·
C[C@@H]1CN([C@H](C)CO)C(=O)c2cc(NC(=O)Nc3ccc(C(F)(F)F)cc3)ccc2O[C@@H](C)CCCCO[C@H]1CN(C)C(=O)Nc1ccc(C(F)(F)F)cc1	–	95.6	·	·	–	·
COc1cc(OC)c2c(-c3cccc(-c4ccc(O)cc4)c3)cc(=O)oc2c1	53.3	–	–	–	–	–
O=C([C@H]1[C@H](CO)[C@H]2Cn3c(ccc(-c4cccnc4)c3=O)[C@H]2N1CCC(F)(F)F)N1CCOCC1	–	–	·	·	–	·
O=C(CCS(=O)(=O)c1ccccc1)Nc1nc2ccc(F)cc2s1	–	107.0	–	–	–	–
Cc1nc2ccc(NC(=O)CCS(=O)(=O)c3ccccc3)cc2s1	–	–	–	–	–	–
CN(C)CCCNc1c2ccccc2nc2ccccc12	–	–	–	–	92	94
COc1ccc(-n2c(C)c(C(C)=O)c3cc(OC(C)=O)ccc32)cc1	–	–	83	–	–	–
Nc1nc(CCl)nc(Nc2cccc3ccccc23)n1	–	123	83	-80	–	–

Assay outcomes from PubChem.
